Source: PubChem BioAssay AID1117284 (Broad Institute, 2014)
Measured potencies and affinities stand elsewhere. Calls of active or inactive are those of the source.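 The calls were made as follows: active = viability signal drop whose fitted half-maximal concentration is at most twice the top valid dose; inconclusive = flat partial drop or unreliable curve fit; inactive = the rest.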

Test: lung carcinoma cell viability loss – CellTiter-Glo luminescence, dry powder, set 17, dose response (AID 1117284)
Details: A549 viability, CellTiter-Glo ATP luminescence, 72 h; series mostly up to 26 µM

Compound | outcome
C[C@H]1CN([C@@H](C)CO)S(=O)(=O)c2ccc(Br)cc2O[C@H]1CN(C)Cc1ccc(-c2ccccc2)cc1 | inactive
C[C@@H](O)C#Cc1ccc2c(c1)O[C@@H](CN(C)S(=O)(=O)c1ccc(-c3ccccc3)cc1)[C@@H](C)CN([C@@H](C)CO)S2(=O)=O | inactive
CNC[C@@H]1Oc2cc(Br)ccc2S(=O)(=O)N([C@@H](C)CO)C[C@@H]1C | inactive
C[C@@H](O)C#Cc1ccc2c(c1)O[C@@H](CN(C)C(=O)c1ccc(-c3ccccc3)cc1)[C@@H](C)CN([C@@H](C)CO)S2(=O)=O | inactive
C[C@@H](O)C#Cc1ccc2c(c1)O[C@@H](CN(C)Cc1ccncc1)[C@@H](C)CN([C@@H](C)CO)S2(=O)=O | inactive
CO[C@H]1CN(C)C(=O)c2ccc(NC(=O)c3ccc(F)cc3)cc2OC[C@H](C)N(C(=O)c2ccc(F)cc2)C[C@@H]1C | inactive
C[C@@H](O)C#Cc1ccc2c(c1)O[C@@H](CN(C)Cc1cccnc1)[C@@H](C)CN([C@@H](C)CO)S2(=O)=O | inactive
C[C@H](CO)N1C[C@H](C)[C@H](CN(C)Cc2ccc(-c3ccccc3)cc2)Oc2cc(C#C[C@@H](C)O)ccc2S1(=O)=O | inactive
